# Screening data (PubChem)
# The list is not random: actives were taken first. Their share in the collection is about 12%.
# Sfp PPTase inh: Sfp phosphopantetheinyl transferase inhibition. Q9F4F7. Biochemical Sfp PPTase activity, qHTS. Potency, µM, for the others: largest response in the series, negative = inhibition, most hits filed as inhibitors. actives 3.5% (n = 310,000);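 further: the enzyme is Sfp with the accession as filed and its product quenches rhodamine fluorescence; 0% = enzyme reaction without inhibitor and -100% = no enzyme wells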
#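 Step 1, compound plus 15 nM Sfp-PPTase, 15 min, room temperature. Step 2, add rhodamine-CoA (5 uM) and BHQ-2-YbbR (12.5 uM). Step 3, read 525/598 nm fluorescence at 0 and 30 min.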
# G9a inh: G9a (human) methyltransferase inhibition. Q96KQ7. G9a H3K9 monomethylation, AlphaScreen, 2 h. Potency, µM (series often up to 102 µM), for inactives: top-dose activity, negative = inhibition, usual class: inhibitors. actives 8.8% (n = 350,000); further: on the % scale 0 is the no-effect control and ±100 the full control effect; nearly all actives have a fitted effect of over 75% in size
#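 G9a (20 nM) preincubated 15 min RT with compounds, then 500 nM biotinylated H3K9 peptide and 20 uM SAM added; 2 h RT reaction. Monomethyl-H3K9 product detected by AlphaScreen with anti-H3K9me1 antibody, streptavidin donor and anti-rabbit IgG acceptor beads.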
# HP1b chromo inh: blocks HP1-beta chromodomain binding to methylated histone tails | Potency, µM (series often up to 114 µM), for inactives: at the top dose activity change, negative = inhibition, hits mostly inhibitors | P83916 | AlphaScreen HP1-beta / biotin-H3K9me3 peptide binding | actives 0.56% (n = 390,000); further: nearly all actives have a fitted effect of over 70% in size
#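 AlphaScreen: HP1-beta (50 nM) preformed 30 min with biotin-H3(1-18)K9me3 peptide (50 nM) in PBS pH 7.4, 0.01% Tween-20. Compound added for 30 min at RT, then streptavidin donor/nickel chelate acceptor beads (10 ug/mL) for 30 min.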
# BAZ2B inh: inhibitors of human BAZ2B bromodomain; Q9UIF8; AlphaScreen BAZ2B-H3K14Ac peptide displacement; Potency, µM (highest dose often 114 µM), without a hit: top-dose activity change, negative = inhibition, most hits filed as inhibitors; actives 4.4% (n = 360,000); further: on the % scale 0 is the no-effect control and ±100 the full control effect; nearly all actives have a fitted effect of over 60% in size
#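 BAZ2B (50 nM) with biotin-H3(5-23)K14Ac peptide (50 nM) in PBS pH 7.4, 0.01% Tween-20, preformed 30 min, then compound 30 min at room temperature; top concentration 110uM. AlphaScreen streptavidin donor/nickel chelate acceptor beads (10 ug/mL final), 20 min dark, signal read.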
# JMJD2A Tudor inh: inhibitors of human JMJD2A Tudor domain | AlphaScreen JMJD2A-Tudor / H3K4me3 peptide binding | Potency, µM (top dose mostly 114 µM), for inactives: top-dose activity change, negative = inhibition, usual class: inhibitors | actives 4.4% (n = 390,000) | AID 504339; further: on the % scale 0 is the no-effect control and ±100 the full control effect; nearly all actives have a fitted effect of over 50% in size
# TDP1 block: TDP1 (human) enzyme inhibition | Potency, µM (highest dose often 130 µM), for inactives: at the top dose activity change, negative = inhibition, most hits filed as inhibitors | recombinant TDP1, AlphaScreen DNA substrate cleavage | actives 0.28% (n = 350,000); further: on the % scale 0 is the no-effect control and ±100 the full control effect; nearly all actives have a fitted effect of over 40% in size
# Target sequence (Q9NUW8 whole entry, looked up): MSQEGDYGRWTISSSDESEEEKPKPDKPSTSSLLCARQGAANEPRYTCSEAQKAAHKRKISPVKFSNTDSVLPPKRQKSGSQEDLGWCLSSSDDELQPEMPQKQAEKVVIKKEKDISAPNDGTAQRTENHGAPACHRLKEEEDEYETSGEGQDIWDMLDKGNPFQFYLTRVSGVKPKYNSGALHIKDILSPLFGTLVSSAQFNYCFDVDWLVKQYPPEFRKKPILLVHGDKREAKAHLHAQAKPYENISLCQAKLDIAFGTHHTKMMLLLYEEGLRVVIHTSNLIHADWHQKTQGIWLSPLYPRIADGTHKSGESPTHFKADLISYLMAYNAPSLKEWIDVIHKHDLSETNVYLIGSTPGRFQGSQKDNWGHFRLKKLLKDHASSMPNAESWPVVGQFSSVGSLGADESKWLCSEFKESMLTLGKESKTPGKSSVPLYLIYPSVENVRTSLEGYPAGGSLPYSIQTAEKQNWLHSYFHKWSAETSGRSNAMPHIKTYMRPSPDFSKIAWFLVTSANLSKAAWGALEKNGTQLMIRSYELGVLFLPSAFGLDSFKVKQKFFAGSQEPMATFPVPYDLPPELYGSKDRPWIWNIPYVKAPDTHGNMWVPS
#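 Enzyme-compound mixtures sat 15 min at room temperature, followed by a 5 min reaction with 15 nM final substrate and 10 min with AlphaScreen beads. Recombinant human Tdp1 was used at 1 nM final.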
# Numbers without * were called inactive; ? = inconclusive; . = not tested or not shown; [ ] = dose if it differs, or a comment. The call rests on the fitted dose curve; in most records, active means well fitted curve in the direction sought with a large enough effect; inconclusive means small, poorly fitted or top-dose-only effect, or another doubt; inactive means no such curve, though single readings can be large; an effect the other way counts as inactive or inconclusive. Potency means the concentration at half of the fitted maximal effect.
SMILES,Sfp PPTase inh,G9a inh,HP1b chromo inh,BAZ2B inh,JMJD2A Tudor inh,TDP1 block
O=c1cc(-c2ccsc2)oc2ccc(-c3ccc4cc[nH]c4c3)cc12,.,.,4%,.,?,2%
C=CC1=C(C)C2=Cc3c(C=C)c(C)c4[n]3[Sn+2][n]3c(c(C)c(CCC(=O)O)c3=CC3=NC(=C4)C(C)=C3CCC(=O)O)=CC1=N2,10µM*,.,.,.,.,?
CC(=O)c1cccc(NC(=O)Nc2ccccc2)c1,3%,21%,54%,10%,-4%,.
CCOC(=O)c1cc(C)nc(SC)c1C#N,79µM*,50µM*,67%,-1%,12%,-10%
CC(=O)c1ccc(NC(=O)C2CCCN(S(=O)(=O)c3ccc4c(c3)CCCN4C(C)=O)C2)cc1 (stereo not given),.,-3%[59 µM],20%[57 µM],-3%,-5%,3%
COc1ccc(CCNCC(C)c2ccccc2)cc1 (stereo not given),-7%,45µM*,-38%,?,7.9µM*,.
COCCCNc1oc(COc2ccc(Cl)cc2Cl)nc1C#N,-7%,32µM*,-24%,-37%,?,7%
O=C1ON=C(c2cccc([N+](=O)[O-])c2)/C1=C/c1ccc(O)cc1,-61%,22µM*,-14%,?,-3%[11.4 µM],-1%
O=C(NC1CCCC1)c1sc(=S)n2c1[nH]c(=O)c1ccccc12,-24%,?,-36%,?,89µM*,6%
CC(C)(C)N=Cc1c(O)ccc2oc3c(c12)CCCC3,-14%,-5%,84%,95%,?,.
O=C(CCN1CCCC1)c1cccs1,-21%,25µM*,39%,25%,-3%,11%
CCOC(=O)C1CCN(C(c2ccc(SC)cc2)c2c(O)cc(C)n(Cc3ccco3)c2=O)CC1 (stereo not given),.,?,2%[57 µM],-19%,56µM*,5%
Cc1ccc(S(=O)(=O)/N=C(/NC(=S)Nc2cccc(C)c2)c2ccccc2)cc1,50µM*,?,?,-4%,-35%,2%
COc1ccc(C(=O)NC(=S)Nc2nc(C)c(C(=O)N(C)C)s2)cc1,63µM*,?,4%,?,-26%,8%
O=C(c1cc2nc(-c3ccc(F)cc3)cc(C(F)(F)F)n2n1)N1CCCCC1c1cccnc1 (stereo not given),-16%,33%,21%,6%,-17%,-2%
Cn1c(=O)n(CCCc2ccccc2)c(=O)c2c1nc1n2CCN1c1ccccc1,.,-44%[59 µM],23%,-30%,-29%,4%
COC(=O)c1c(C)[nH]c(O)c1C=Nc1ccc(Oc2ccccc2)cc1,-2%,-21%,-20%,-17%,?,-15%
CC1CCCCC1NC(=S)NC(=O)c1sc2ccccc2c1Cl (stereo not given),32µM*,.,-6%,3%,-5%,-3%
CC(C)(C)C(=O)/C(=C\c1ccc([N+](=O)[O-])cc1)n1cncn1,14µM*,?,.,8%,.,4%[56.1 µM]
O=C(C1Cc2ccccc2CN1S(=O)(=O)c1ccc(F)cc1)N1CCOCC1 (stereo not given),13%,-1%[59 µM],16%,-4%,-13%,3%
CC1CCN(C(=O)c2[nH]cnc2C(=O)N2CCN(C(=O)OC(C)(C)C)CC2)CC1,.,14%[0.501 µM],28%,10%,-25%,3%
Cc1ccc(F)cc1NC(=O)C1C2CCC(O2)C1C(=O)O (stereo not given),7%,79µM*,19%,25%,-24%,6%
CN(C)S(=O)(=O)c1cccc(-c2nn(-c3ccccc3)cc2/C=C2\SC(=S)NC2=O)c1,?,40µM*,?,32µM*,40µM*,5%
CNc1nc(NN)nc(Nc2ccccc2)n1,10%,-8%[0.501 µM],41%,28µM*,25µM*,.
